Potency data for 80 compounds are collected here from PubChem BioAssay AID743255 (National Center for Advancing Translational Sciences (NCATS), 2014).

The structures appear in SMILES notation. Among all 390,000 compounds or so, about 910 (0.23%) were called active. Not shown: some 5% with an inconclusive outcome. Calls come from the whole dose curve; as a rule, active = well fitted inhibition curve with a large enough effect; inconclusive = small, poorly fitted or top-dose-only effect; inactive = no such curve, though single readings can be large or run the other way. Shown is part of a subset that was picked to be rich in actives. Where a call stands in place of a potency, no number is given.
Potency is the fitted concentration of half-maximal effect.

Chain of Ubiquitin carboxyl-terminal hydrolase 1 (Homo sapiens) (O94782 whole entry, looked up): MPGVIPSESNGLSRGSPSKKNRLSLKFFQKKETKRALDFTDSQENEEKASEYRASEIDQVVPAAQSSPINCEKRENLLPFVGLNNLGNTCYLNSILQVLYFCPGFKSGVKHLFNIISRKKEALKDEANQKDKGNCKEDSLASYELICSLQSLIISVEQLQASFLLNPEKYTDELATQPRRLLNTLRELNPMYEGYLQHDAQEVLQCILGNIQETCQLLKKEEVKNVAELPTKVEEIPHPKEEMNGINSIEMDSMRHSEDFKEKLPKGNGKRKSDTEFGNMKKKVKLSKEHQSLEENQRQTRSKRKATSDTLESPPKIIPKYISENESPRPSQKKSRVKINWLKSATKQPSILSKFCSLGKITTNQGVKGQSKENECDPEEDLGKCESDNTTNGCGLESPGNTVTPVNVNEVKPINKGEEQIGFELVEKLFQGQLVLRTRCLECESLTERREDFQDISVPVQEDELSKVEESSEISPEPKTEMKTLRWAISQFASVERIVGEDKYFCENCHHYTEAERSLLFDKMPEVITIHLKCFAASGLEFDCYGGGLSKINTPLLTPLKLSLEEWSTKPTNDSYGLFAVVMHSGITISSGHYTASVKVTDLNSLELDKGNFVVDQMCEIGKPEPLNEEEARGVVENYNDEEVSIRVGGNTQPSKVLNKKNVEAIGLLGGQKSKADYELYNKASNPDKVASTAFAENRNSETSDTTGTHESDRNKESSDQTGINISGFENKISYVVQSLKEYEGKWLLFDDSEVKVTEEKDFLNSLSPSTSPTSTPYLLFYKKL

This test concerns the target Ubiquitin carboxyl-terminal hydrolase 1 (Homo sapiens) (UniProt O94782). Kind of test: Inhibitors of USP1/UAF1: Primary Screen. Note: nearly all actives have a fitted effect of over 60% in size. To be noted: recombinant USP1/UAF1, Ub-Rhodamine cleavage fluorescence; series mostly up to 57.1 µM. In short, it runs like this:
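USP1/UAF1 complex (1 nM) preincubated 15 min at room temperature with compound, then Ub-Rho substrate (150 nM final) added. Kinetic fluorescence at 480/540 nm over 6 reads at 60 s intervals; 50 mM HEPES pH 7.8, 0.5 mM EDTA, 0.1 mg/ml BSA, 1 mM TCEP, 0.01% Tween-20.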
In the case of `C[n+]1ccc(/C=C/c2c[nH]c3ccccc23)cc1`, the Potency was 28.2 µM (active). For `COc1ccc(S(=O)(=O)NCC(c2ccc(N(C)C)cc2)N2CCc3ccccc32)cc1OC` (stereo not given) the value was “inactive”; for `COc1ccc(Cc2nc3ccc(C(=O)NCc4ccc(OC)cc4OC)cc3o2)cc1`, “inactive”. For `COc1ccc(S(=O)(=O)Nc2cc3c(C(=O)OC(C)C)c(C)oc3c3ccccc23)cc1` the value was “inactive”; for `COc1cccc(NC(=O)Cn2c(=O)cc(C)c3c(C)nn(-c4cccc(F)c4)c32)c1`, “inactive”.

Regarding `O=S(=O)(NCC(c1ccco1)N1CCOCC1)c1cc(F)ccc1F` (stereo not given), the Potency result was “inactive”. As for `CCOC(=O)N1CCc2c(sc3c2C(=O)NC(c2ccccc2F)N3)C1` (stereo not given), the entry is “inactive”. As for `O=C(CSCc1cnn(-c2ccccc2)c1-n1cccc1)NCc1ccccc1Br`, the entry is “inactive”. As for `Cc1ccc(OC(=O)CSc2nnc(-c3cccs3)o2)cc1`, the entry is “inactive”; as for `Cc1c(NC(=O)Nc2ccc(F)c(Cl)c2)c(=O)n(-c2ccccc2)n1C`, “inactive”.

In the case of `CCc1nn(CC(=O)N2CCN(c3cccc(C(F)(F)F)c3)CC2)c(=O)c2cc3occc3n12`, the Potency entry was “inactive”.

For the compound `COc1ccc(OC)c2sc(N3CCN(C(=O)C4COc5ccccc5O4)CC3)nc12` (stereo not given), the Potency result is “inactive”. On to `O=C(NCC(c1cccnc1)N1CCc2ccccc21)c1cccc(C(F)(F)F)c1` (stereo not given), for which the Potency result is “inactive”.

As for `CCOc1ccc(CCNC(=O)c2cc3c(=O)n(C)c4ccccc4c3n2C)cc1`, the Potency entry is “inactive”. As for `CC(C)(C)OC(=O)N1CCC(c2c(C(=O)NCCc3ccsc3)cnn2-c2ccc(F)cc2F)CC1`, the entry is “inactive”; as for `CCOc1ccc(CCNC(=O)c2ccc3c(c2)sc2nc(-c4ccc(F)cc4)cn23)cc1OCC`, “inactive”; as for `Cc1ccc(-c2nc3cccc(C)n3c2Nc2ccc3c(c2)OCCO3)cc1`, “inactive”. As for `CC1=CC2=NC(=O)/C(=C/c3coc4ccccc4c3=O)C(=N)N2O1`, the figure is 28.2 µM (active); as for `COc1ccc(-c2cn3c(n2)sc2cc(C(=O)Nc4ccc(F)cc4)ccc23)cc1`, “inactive”; as for `Cc1cc(C)c(/C=C2\C(=O)Nc3ccccc32)[nH]1`, 25.1 µM (active).

Turning to `O=C(CCn1c(=O)c2sccc2n(Cc2ccc(F)cc2)c1=O)NCc1ccc2c(c1)OCO2`, the Potency result was “inactive”. For `COc1ccc([N+](=O)[O-])cc1C1NN=C(c2cccc3ccccc23)S1` (stereo not given) the value was “inactive”. As for `COc1cccc(CNC(=O)CCC(=O)N2CC3CCCN3c3ccccc32)c1` (stereo not given), the entry is “inactive”; as for `COc1ccc(-c2nc(Cn3c(=O)cc(C)c4c(C)nn(-c5ccccc5)c43)c(C)o2)c(OC)c1`, “inactive”. As for `O=C(/C=C/c1ccc(N2CCOCC2)cc1)c1ccccc1`, the figure is 25.1 µM (active). Consider `CCOC(=O)c1c(C)[nH]c2c1-c1ccccc1C(=O)C2=O`, for which the Potency is 1.26 µM (active). For `CCCN1C(=O)C(O)(CC(=O)c2ccc(CC)cc2)c2cc(Br)ccc21` (stereo not given), the Potency result is “inactive”. On to `CC1CCN(S(=O)(=O)c2ccc3c(c2)N(CC(=O)NCc2ccccc2Cl)C(=O)CO3)CC1`, for which the Potency entry was “inactive”. As for `COc1ccc(-n2c(SC)nc3sc4c(c3c2=O)CCN(C(C)=O)C4)cc1`, the entry is “inactive”. For `Oc1c(C=Nc2cccc3nsnc23)ccc2ccccc12` the value was 25.1 µM (active). Consider `Cc1ccc(S(=O)(=O)Nc2nc(N)n(-c3ccccc3)n2)cc1`, for which the Potency entry was “inactive”. As for `COc1ccc(NC(=O)CCCN2C(=O)CCn3nc(-c4cn(C)c5ccccc45)cc32)cc1OC`, the entry is “inactive”; as for `CCOC(=O)C1CCCN(S(=O)(=O)c2cc(-c3cc(C)no3)ccc2OC)C1` (stereo not given), “inactive”. As for `CCOc1ccccc1C(=O)NC1(C(F)(F)F)C(=O)Nc2c1c(=O)[nH]c(=O)n2-c1ccc(F)cc1` (stereo not given), the entry is “inactive”; as for `Cc1cccc(N2CCN(C(=O)Cn3ncc4c5ccccc5n(C)c4c3=O)CC2C)c1` (stereo not given), “inactive”; as for `O=C(CSc1oc(-c2ccc(F)cc2)nc1S(=O)(=O)c1ccc(Br)cc1)NC1CCCCC1`, “inactive”.

For `COc1ccc(Cc2nc3ccc(C(=O)NCc4ccccc4Cl)cc3o2)cc1`, the Potency result is “inactive”.

On to `O=C(CCC(=O)N1CC2CCCN2c2ccccc21)NCc1ccccc1Cl` (stereo not given), for which the Potency result is “inactive”. For `COc1ccc(N2CCN(C3CCCCC3NS(=O)(=O)c3ccccc3)CC2)cc1` (stereo not given) the value was “inactive”; for `COc1ccc(CNC(=O)CS(=O)Cc2nc(-c3cccc(C)c3)oc2C)cc1` (stereo not given), “inactive”; for `CCN1C(=O)c2ccccc2S(=O)c2ccc(C(=O)NCc3ccc(F)cc3)cc21` (stereo not given), “inactive”. As for `COc1ccccc1NC(=O)c1sc2nc(C)c(C(=O)Nc3ccc(Cl)cc3)c(-c3ccc(Br)cc3)c2c1N`, the entry is “inactive”; as for `O=C(NCC(c1ccco1)S(=O)(=O)c1cccs1)c1ccc(F)cc1` (stereo not given), “inactive”. For `Cc1cc(C)c2sc(NC(=O)c3ccc(S(=O)(=O)N4CCCC4)cc3)nc2c1` the value was “inactive”; for `COc1ccc(OC)c(-c2noc(N3CCN(c4cc(Cl)ccc4C)CC3)n2)c1`, “inactive”; for `CCCN1CCc2nc(N3CCN(C)CC3)ncc2C1`, “inactive”.

`CCc1cccc(NC(=O)CN(c2ccc(C)c(C)c2)S(=O)(=O)c2ccsc2C(=O)OC)c1`: the Potency result is “inactive”. For `CCOC(=O)c1c(S(=O)(=O)N2CCCC(C(=O)NCc3ccc(F)cc3)C2)c(C)n(CC)c1C` (stereo not given) the value was “inactive”; for `CCOC(=O)C1CCCN(C(=O)c2ccc3c(c2)sc2nc(-c4ccc(CC)cc4)cn23)C1` (stereo not given), “inactive”.

Take `CN(C)S(=O)(=O)c1ccc(C(=O)N(Cc2cccnc2)c2nc3c(F)cc(F)cc3s2)cc1`: the Potency result is “inactive”. For `CCOC(=O)c1c(C)n(S(=O)(=O)c2ccc(C)cc2C)c2ccc(NS(=O)(=O)c3ccc(C)cc3C)cc12` the value was “inactive”; for `Cc1c(C(=O)N2CCCC2)oc2c1-c1nn(CC(=O)NCc3ccc(OC(C)C)cc3)cc1CC2`, “inactive”. As for `COc1ccccc1NC(=O)c1cc(S(=O)(=O)NCCc2ccccc2)ccc1F`, the entry is “inactive”; as for `COc1ccc(Cn2ccn(CC(=O)Nc3cc(C)ccc3C)c(=O)c2=O)cc1`, “inactive”; as for `CC(=O)N1C(=O)/C(=C2\SC(=S)N(NC(=O)c3ccc(O)cc3)C2=O)c2ccccc21`, 3.98 µM (active). On to `CCC(=O)N1c2ccccc2CC1C(=O)N1CCN(c2ccccc2F)CC1` (stereo not given), for which the Potency result is “inactive”.

In the case of `Cc1oc2ncnc(N3CCOCC3)c2c1C(=O)NCCc1ccccc1`, the Potency entry is “inactive”. For `CCCN1CCN(CCCNC(=O)c2cnn(-c3ccc(C)cc3)c2-n2cccc2)CC1` the value was “inactive”. As for `Cc1ccc(Cl)cc1N(C)C(=O)C1CCCN(c2ncnc3onc(-c4ccc(F)cc4)c23)C1` (stereo not given), the entry is “inactive”.

`CCS(=O)(=O)c1nc(S(=O)(=O)c2ccc(C)cc2)c(NCc2ccc(Cl)cc2)s1`: the Potency result is “inactive”. `Cc1cc2nc3c(=O)n(Cc4ccccc4)c(=O)[nH]c3nc2cc1N`: the Potency was 25.1 µM (active). On to `O=C(CC1N=C2c3ccccc3N=C(SCc3cccc(Cl)c3)N2C1=O)NCc1ccc2c(c1)OCO2` (stereo not given), for which the Potency entry was “inactive”.

Turning to `COC(=O)c1cc(NC(=O)CCc2c(C)nc3c4c(C)cc(C)nc4nn3c2C)cc(C(=O)OC)c1`, the Potency entry was “inactive”. For `COCCNC(=O)c1ccc2c(c1)N(Cc1cccc(Cl)c1)C(=O)c1ccccc1S2(=O)=O` the value was “inactive”. With `C#CCOCCOCCOCCNc1nc(N2CCN(C(=O)C([C@@H](C)CC)n3cc(C(N)COC(=O)C(F)(F)F)nn3)CC2)nc(N2CCN(C(=O)[C@H](CCCCN)n3cc(C(N)CC(C)C)nn3)CC2)n1` (stereo not given in full), the Potency result was “inactive”. On to `CCOC(=O)c1c(NC(=O)/C=C/c2ccc(OC)cc2)sc2c1CCC(C)C2` (stereo not given), for which the Potency entry is “inactive”. As for `Cc1ccc2c(c1)N(C(=O)Nc1ccc(Br)cc1F)CCO2`, the Potency entry was “inactive”. For `COCCNC(=O)c1cc(-c2cccc(Cl)c2)on1` the value was “inactive”. Consider `COc1cccc(CNC(=O)C2CCN(S(=O)(=O)c3ccc4c(ccn4C)c3)CC2)c1`, for which the Potency entry is “inactive”. As for `CCOC(=O)c1c(SCC(=O)Nc2cccc(C)c2C)nc(=O)[nH]c1C`, the entry is “inactive”; as for `COc1ccc(-n2c(=O)c3c(c4cc(OC)ccc4n3C)n(Cc3cccc(C)c3)c2=O)cc1`, “inactive”; as for `Cc1ccc(Cn2c(CNC(=O)Cc3cccc(C)c3)nc3cccnc32)cc1`, “inactive”. For `CCc1ccc(CNC(=O)c2cc3c(=O)n(CC)c4ccccc4c3s2)cc1` the value was “inactive”. For `CC(=O)Nc1cccc(NC(=O)CSc2cn(CC(=O)N3CCCC3)c3ccccc23)c1` the value was “inactive”. Take `O=C(CC(c1cccs1)N1Cc2ccccc2C1=O)Nc1ccc(F)c(F)c1` (stereo not given): the Potency result was “inactive”. Turning to `NC1=CC(=O)C(=O)c2cccnc21`, the Potency was 3.55 µM (active). As for `Cc1oc(-c2ccccc2)nc1Cn1c(SCc2cccc(C(F)(F)F)c2)nc2cccnc21`, the entry is “inactive”; as for `Cc1ccccc1CNC(=O)CCc1cn(Cc2ccccc2C)c2ccccc12`, “inactive”. For `Cc1ccc(O)c(NC(=O)c2cc(-c3ccc(F)cc3)no2)c1` the value was “inactive”; for `CN1/C(=C\C=C2\N=C(c3ccc(F)cc3)OC2=O)C(C)(C)c2ccccc21`, 28.2 µM (active).
